Source: PubChem BioAssay (EPA / NIEHS)
Calls of active or inactive are those of the source. The calls were made as follows: active = hit-call score of the fitted dose curve at least 0.9, where 1 is the maximum; inactive = score below 0.9.

What was measured:
[1] = CEETOX_H295R_PROG: CeeTox H295R High-throughput Steroidogenesis Assay for Progesterone (PROG) (AID 2283442); conditions: actives raise or lower the signal
In short: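 Steps: seed H295R cells and let them adhere overnight; prime 48 h with 10 uM forskolin; dose with compound in DMSO at 0.1% final for 48 h; extract medium steroids with MTBE; measure progesterone by LC-MS/MS. MTT viability was run in the same wells.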

[2] = read-out: Tumor necrosis factor receptor superfamily member 6 (Homo sapiens) (UniProt P25445); assay: LTEA_HepaRG_FAS: Life Technologies and Expression Analysis (LTEA) Assay for Fas cell surface death receptor (FAS) using HepaRG (AID 2283447); conditions: mRNA level, 48 h; actives raise or lower the signal
In short: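 Differentiated human HepaRG cells, pre-cultured 48 h, were exposed in duplicate for 48 h to 8-point half-log concentrations (top 100 uM, 0.5% DMSO) in serum-free induction medium; FAS mRNA measured by qRT-PCR, normalized to ACTB/GAPDH/POLR2A, bidirectional fit versus DMSO.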

[3] = read-out: Cyclin D2 (CCND2), CCND2 (gene 894); assay: LTEA_HepaRG_CCND2: Life Technologies and Expression Analysis (LTEA) Assay for Cyclin D2 (CCND2) using HepaRG (AID 2283449); conditions: mRNA level, 48 h; actives raise or lower the signal;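 also: CCND2 transcript measured by TaqMan qRT-PCR and normalised to three housekeeping genes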
In short: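 In this HepaRG study, an eight-point concentration series (max 100 uM, 0.5% DMSO) is applied for 48 h. CCND2 mRNA change is derived by qRT-PCR normalised to ACTB, GAPDH and POLR2A.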

[4] = read-out: Cyclin Dependent Kinase Inhibitor 1A (CDKN1A), CDKN1A (gene 1026); assay: LTEA_HepaRG_CDKN1A: Life Technologies and Expression Analysis (LTEA) Assay for Cyclin Dependent Kinase Inhibitor 1A (CDKN1A) using HepaRG (AID 2283450); conditions: mRNA level, 48 h; actives raise or lower the signal
In short: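 Read-out is CDKN1A mRNA by TaqMan qRT-PCR, normalized to three housekeeping genes and fitted in both directions against the DMSO baseline. Human HepaRG cells were treated 48 h with test chemicals up to 100 uM in half-log steps, 0.5% DMSO.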

[5] = read-out: catalase (CAT), CAT (gene 847); assay: LTEA_HepaRG_CAT: Life Technologies and Expression Analysis (LTEA) Assay for catalase (CAT) using HepaRG (AID 2283452); conditions: mRNA level, 48 h; actives raise or lower the signal;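 as to AC50: TaqMan qRT-PCR signal normalized to ACTB GAPDH and POLR2A housekeeping genes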
In short: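 Differentiated HepaRG cells in serum-free induction medium were dosed 48 h in duplicate, eight half-log concentrations from 100 uM in 0.5% DMSO. Transcript measured by TaqMan qRT-PCR, normalised to ACTB/GAPDH/POLR2A, fitted bidirectionally against DMSO.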

[6] = read-out: flavin-containing dimethylaniline monooxygenases 3 (FMO3), FMO3 (gene 2328); assay: LTEA_HepaRG_FMO3: Life Technologies and Expression Analysis (LTEA) Assay for flavin-containing dimethylaniline monooxygenases 3 (FMO3) using HepaRG (AID 2283453); conditions: mRNA level, 48 h; actives raise or lower the signal;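 as to AC50: FMO3 transcript by TaqMan qRT-PCR normalized to ACTB GAPDH and POLR2A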
In short: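 FMO3 transcript quantified by TaqMan qRT-PCR against three housekeeping genes after 48 h chemical exposure of HepaRG cells. Eight-point half-log series, top 100 uM, 0.5% DMSO vehicle; phenobarbital 1mM induction control; up- or down-regulation fitted.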

[7] = read-out: Cytochrome P450 (CYP1A1), CYP1A1 (gene 1543); assay: LTEA_HepaRG_CYP1A1: Life Technologies and Expression Analysis (LTEA) Assay for Cytochrome P450 (CYP1A1) using HepaRG (AID 2283454); conditions: mRNA level, 48 h; actives raise or lower the signal
In short: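 HepaRG, 48 h post-plating switched to serum-free induction medium; 8-pt conc-response (top 100 uM, half-log, 0.5% DMSO), duplicates, 48 h. Lysis in RLT, TaqMan qRT-PCR for CYP1A1; gain or loss vs DMSO.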

[8] = read-out: CFLAR gene, CFLAR (gene 8837); assay: LTEA_HepaRG_CFLAR: Life Technologies and Expression Analysis (LTEA) Assay for CFLAR gene using HepaRG (AID 2283455); conditions: mRNA level, 48 h; actives raise or lower the signal
In short: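 Gain- or loss-of-signal changes in CFLAR transcript were fitted bidirectionally relative to 0.5% DMSO. Cells (HepaRG, duplicate wells) were dosed for 48 h across eight half-log concentrations topping at 100 uM; quantitation by TaqMan qRT-PCR.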

[9] = read-out: Forkhead box O1 (FOXO1), FOXO1 (gene 2308); assay: LTEA_HepaRG_FOXO1: Life Technologies and Expression Analysis (LTEA) Assay for Forkhead box O1 (FOXO1) using HepaRG (AID 2283456); conditions: mRNA level, 48 h; actives raise or lower the signal
In short: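 Using one lot of HepaRG hepatic cells kept in 0.5% DMSO, the team applied test chemicals in duplicate, half-log dilutions from 100 uM, for 48 h. Expression, normalised to ACTB/GAPDH/POLR2A, was compared with vehicle in either direction.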

[10] = read-out: growth arrest and DNA damage 45 (GADD45A), GADD45A (gene 1647); assay: LTEA_HepaRG_GADD45A: Life Technologies and Expression Analysis (LTEA) Assay for growth arrest and DNA damage 45 (GADD45A) using HepaRG (AID 2283458); conditions: mRNA level, 48 h; actives raise or lower the signal
In short: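 Transcript induction or loss, quantified by TaqMan qRT-PCR against three housekeeping genes, is the read-out. HepaRG cells received chemicals for 48 h across eight half-log concentrations from 100 uM in 0.5% DMSO; gain and loss fitted relative to DMSO.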

[11] = read-out: Forkhead box O3 (FOXO3), FOXO3 (gene 2309); assay: LTEA_HepaRG_FOXO3: Life Technologies and Expression Analysis (LTEA) Assay for Forkhead box O3 (FOXO3) using HepaRG (AID 2283459); conditions: mRNA level, 48 h; actives raise or lower the signal
In short: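 Gene-expression endpoint: FOXO3 transcript level by qRT-PCR in HepaRG cultures treated 48 h with chemicals up to 100 uM (half-log, 0.5% DMSO vehicle).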

[12] = read-out: ABC Transporter (ABCB1), ABCB1 (gene 5243); assay: LTEA_HepaRG_ABCB1: Life Technologies and Expression Analysis (LTEA) Assay for ABC Transporter (ABCB1) using HepaRG (AID 2283460); conditions: mRNA level, 48 h; actives raise or lower the signal
In short: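 Human liver HepaRG line treated 48 h with up to 100 uM compound (eight half-log points, 0.5% DMSO); ABCB1 mRNA change fitted bidirectionally against DMSO controls.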

[13] = read-out: growth arrest and DNA damage 45 (GADD45B), GADD45B (gene 4616); assay: LTEA_HepaRG_GADD45B: Life Technologies and Expression Analysis (LTEA) Assay for growth arrest and DNA damage 45 (GADD45B) using HepaRG (AID 2283461); conditions: mRNA level, 48 h; actives raise or lower the signal
In short: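 HepaRG, ~100,000 cells/well, 48 h plating; serum-free induction medium; cpd 100 uM top, half-log x8, 0.5% DMSO, duplicate, 48 h; lysis in RLT, RNA isolation, qRT-PCR; norm ACTB/GAPDH/POLR2A; bidirectional fit vs DMSO.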

[14] = read-out: ABC Transporter (ABCC3), ABCC3 (gene 8714); assay: LTEA_HepaRG_ABCC3: Life Technologies and Expression Analysis (LTEA) Assay for ABC Transporter (ABCC3) using HepaRG (AID 2283462); conditions: mRNA level, 48 h; actives raise or lower the signal
In short: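 Human HepaRG, 48 h dosing, 8-pt half-log series from 100 uM, 0.5% DMSO vehicle, duplicates. ABCC3 mRNA by TaqMan qRT-PCR, housekeeping-normalized; bidirectional curve fit vs DMSO.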

[15] = read-out: ABC Transporter (ABCB11), ABCB11 (gene 8647); assay: LTEA_HepaRG_ABCB11: Life Technologies and Expression Analysis (LTEA) Assay for ABC Transporter (ABCB11) using HepaRG (AID 2283463); conditions: mRNA level, 48 h; actives raise or lower the signal
In short: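 Using HepaRG cultures held in 0.5% DMSO, chemicals were tested at half-log dilutions from 100 uM for 48 h. Induction or suppression of ABCB11 mRNA, normalized to ACTB, GAPDH and POLR2A, was fitted bidirectionally against vehicle.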

[16] = read-out: ABC Transporter (ABCC2), ABCC2 (gene 1244); assay: LTEA_HepaRG_ABCC2: Life Technologies and Expression Analysis (LTEA) Assay for ABC Transporter (ABCC2) using HepaRG (AID 2283464); conditions: mRNA level, 48 h; actives raise or lower the signal
In short: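 HepaRG, 48 h post-plating; serum-free induction medium; cpd 8-pt, 100 uM top, half-log, 0.5% DMSO, duplicate, 48 h. Readout: ABCC2 mRNA by qRT-PCR, norm. ACTB/GAPDH/POLR2A. Bidirectional fit vs DMSO baseline.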

[17] = read-out: Broad substrate specificity ATP-binding cassette transporter ABCG2 (Homo sapiens) (UniProt Q9UNQ0); assay: LTEA_HepaRG_ABCG2: Life Technologies and Expression Analysis (LTEA) Assay for ABC Transporter (ABCG2) using HepaRG (AID 2283465); conditions: mRNA level, 48 h; actives raise or lower the signal
In short: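 Gene expression of ABCG2 in HepaRG liver cells is quantified by qRT-PCR following 48 h exposure across an eight-point series topping at 100 uM. Values come from bidirectional fitting relative to DMSO vehicle.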

[18] = read-out: Fatty acid synthase (Homo sapiens) (UniProt P49327); assay: LTEA_HepaRG_FASN: Life Technologies and Expression Analysis (LTEA) Assay for Fatty Acid Synthase (FASN) using HepaRG (AID 2283448); conditions: mRNA level, 48 h; actives raise or lower the signal
In short: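 Cells were plated, cultured 48 h, switched to serum-free induction medium, then dosed in duplicate (max 100 uM, half-log dilutions, 0.5% DMSO) for 48 h. RNA was then isolated and FASN quantified by qRT-PCR.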

Measured: AC50

Chain of Broad substrate specificity ATP-binding cassette transporter ABCG2 (Homo sapiens) (Q9UNQ0 whole entry, looked up): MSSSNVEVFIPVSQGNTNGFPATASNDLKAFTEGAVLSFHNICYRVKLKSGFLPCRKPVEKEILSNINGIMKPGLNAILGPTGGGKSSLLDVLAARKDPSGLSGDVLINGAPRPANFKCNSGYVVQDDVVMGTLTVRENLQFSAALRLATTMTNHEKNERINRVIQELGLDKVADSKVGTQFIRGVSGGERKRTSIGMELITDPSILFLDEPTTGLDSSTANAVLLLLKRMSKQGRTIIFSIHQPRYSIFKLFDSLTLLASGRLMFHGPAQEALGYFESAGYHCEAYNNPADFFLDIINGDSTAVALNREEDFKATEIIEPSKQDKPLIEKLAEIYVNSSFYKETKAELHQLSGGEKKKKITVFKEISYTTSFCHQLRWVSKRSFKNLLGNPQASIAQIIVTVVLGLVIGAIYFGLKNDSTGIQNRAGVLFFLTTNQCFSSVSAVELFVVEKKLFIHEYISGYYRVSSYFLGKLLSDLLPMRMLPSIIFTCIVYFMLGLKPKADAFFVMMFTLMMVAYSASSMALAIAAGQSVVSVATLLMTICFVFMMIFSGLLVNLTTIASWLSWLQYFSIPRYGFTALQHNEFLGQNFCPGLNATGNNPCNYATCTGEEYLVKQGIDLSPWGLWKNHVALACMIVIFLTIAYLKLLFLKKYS
Chain of Fatty acid synthase (Homo sapiens) (P49327 whole entry, looked up): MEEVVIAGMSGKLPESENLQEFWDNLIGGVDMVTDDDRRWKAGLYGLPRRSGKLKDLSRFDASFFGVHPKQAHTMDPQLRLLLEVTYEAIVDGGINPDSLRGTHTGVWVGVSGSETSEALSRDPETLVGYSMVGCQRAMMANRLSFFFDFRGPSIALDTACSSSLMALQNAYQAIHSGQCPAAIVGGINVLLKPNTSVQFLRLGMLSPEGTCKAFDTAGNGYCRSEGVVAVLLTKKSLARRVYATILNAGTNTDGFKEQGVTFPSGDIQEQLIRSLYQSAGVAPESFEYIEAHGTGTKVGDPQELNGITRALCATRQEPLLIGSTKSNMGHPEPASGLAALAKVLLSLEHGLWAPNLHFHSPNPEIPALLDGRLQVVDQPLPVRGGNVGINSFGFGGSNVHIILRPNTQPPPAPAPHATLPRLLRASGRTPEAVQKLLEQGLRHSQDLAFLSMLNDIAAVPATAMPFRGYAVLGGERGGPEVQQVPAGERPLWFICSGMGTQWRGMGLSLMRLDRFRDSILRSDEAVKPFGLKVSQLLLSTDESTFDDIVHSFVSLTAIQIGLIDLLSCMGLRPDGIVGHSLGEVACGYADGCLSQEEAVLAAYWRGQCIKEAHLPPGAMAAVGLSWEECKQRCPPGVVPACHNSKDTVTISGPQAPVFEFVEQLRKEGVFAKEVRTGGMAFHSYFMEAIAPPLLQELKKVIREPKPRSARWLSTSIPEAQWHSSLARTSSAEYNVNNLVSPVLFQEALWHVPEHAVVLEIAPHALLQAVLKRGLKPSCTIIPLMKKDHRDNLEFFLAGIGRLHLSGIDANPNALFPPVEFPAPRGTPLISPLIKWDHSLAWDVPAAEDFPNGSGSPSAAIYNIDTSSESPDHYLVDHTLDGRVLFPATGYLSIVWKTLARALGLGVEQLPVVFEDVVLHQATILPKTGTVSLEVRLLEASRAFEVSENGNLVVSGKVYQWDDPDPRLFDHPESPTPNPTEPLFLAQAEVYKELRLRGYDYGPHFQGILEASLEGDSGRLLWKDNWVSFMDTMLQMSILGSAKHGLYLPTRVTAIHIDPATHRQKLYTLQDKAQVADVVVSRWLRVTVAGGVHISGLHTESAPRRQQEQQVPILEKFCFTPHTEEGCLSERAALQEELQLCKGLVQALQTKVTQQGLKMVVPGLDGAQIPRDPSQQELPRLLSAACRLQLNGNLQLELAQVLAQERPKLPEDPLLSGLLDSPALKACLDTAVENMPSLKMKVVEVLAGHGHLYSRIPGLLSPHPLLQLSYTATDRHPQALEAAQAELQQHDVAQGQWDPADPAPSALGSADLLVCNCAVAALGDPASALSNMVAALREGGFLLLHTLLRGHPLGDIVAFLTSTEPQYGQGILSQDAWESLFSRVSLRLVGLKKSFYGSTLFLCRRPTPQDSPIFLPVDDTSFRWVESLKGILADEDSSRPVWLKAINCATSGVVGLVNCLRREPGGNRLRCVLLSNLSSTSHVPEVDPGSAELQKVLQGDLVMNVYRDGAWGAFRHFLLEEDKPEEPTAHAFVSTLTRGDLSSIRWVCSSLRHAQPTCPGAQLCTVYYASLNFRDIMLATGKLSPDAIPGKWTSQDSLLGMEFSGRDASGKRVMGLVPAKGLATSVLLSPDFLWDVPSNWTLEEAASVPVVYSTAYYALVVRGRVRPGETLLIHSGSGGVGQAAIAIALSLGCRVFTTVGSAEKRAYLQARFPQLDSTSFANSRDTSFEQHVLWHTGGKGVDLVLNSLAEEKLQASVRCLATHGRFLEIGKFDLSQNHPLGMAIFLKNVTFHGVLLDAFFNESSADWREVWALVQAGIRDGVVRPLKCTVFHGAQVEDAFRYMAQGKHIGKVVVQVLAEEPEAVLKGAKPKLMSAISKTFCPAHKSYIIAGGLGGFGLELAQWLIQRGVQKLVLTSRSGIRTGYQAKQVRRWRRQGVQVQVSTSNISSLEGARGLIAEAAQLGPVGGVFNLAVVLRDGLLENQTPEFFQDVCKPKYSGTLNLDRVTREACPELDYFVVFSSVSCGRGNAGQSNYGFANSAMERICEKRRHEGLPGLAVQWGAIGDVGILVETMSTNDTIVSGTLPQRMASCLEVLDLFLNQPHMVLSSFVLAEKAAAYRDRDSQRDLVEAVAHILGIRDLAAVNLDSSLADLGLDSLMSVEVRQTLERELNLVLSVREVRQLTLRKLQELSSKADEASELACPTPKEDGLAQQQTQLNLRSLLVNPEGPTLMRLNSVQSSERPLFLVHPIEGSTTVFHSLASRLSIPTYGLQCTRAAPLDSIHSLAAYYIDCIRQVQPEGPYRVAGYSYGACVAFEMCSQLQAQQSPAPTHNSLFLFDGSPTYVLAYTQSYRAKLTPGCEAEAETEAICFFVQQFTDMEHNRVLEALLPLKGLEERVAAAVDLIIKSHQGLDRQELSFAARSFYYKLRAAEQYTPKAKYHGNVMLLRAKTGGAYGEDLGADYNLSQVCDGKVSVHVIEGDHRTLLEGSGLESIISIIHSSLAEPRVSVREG

CCCCC(CC)CN1C(=O)C2C3C=CC(C3)C2C1=O (configuration not stated)
active: [4] 77.1 µM | [5] 77.2 µM | [6] 78.7 µM | [7] 12.6 µM | [12] 12.5 µM | [14] 50 µM | [15] 89 µM | [17] 13.2 µM
not listed: [18]
inactive: all other assays above

O=C(c1ccc(O)cc1O)c1ccc(O)cc1O
not listed: [1]
inactive: all other assays above

C#C[C@]1(O)CC[C@H]2[C@@H]3CCC4=CC(=O)CC[C@@H]4[C@H]3CC[C@@]21CC
active: [12] 0.156 µM | [15] 0.0365 µM
inactive: all other assays above
